# According to article PMC7862700, “An all-to-all approach to the identification of sequence-specific readers for epigenetic DNA modifications on cytosine”:
# Columns and labels:
# Assay in all cases: DAPPL (digital affinity profiling via proximity ligation, sequencing); 10 mM Tris-HCl pH 7.5, 50 mM NaCl, 1 mM DTT, 4% glycerol, room temperature, 30 min; GST-TFs on glutathione beads, 16-mer random dsDNA library, 0.1% formaldehyde crosslink after washing; high values mean tight binding
# FLI1 = molecular target: T1, FLI1 (Homo sapiens, UniProt Q01543 1-452); conditions: protein: recombinant; tags: N-terminal GST; dsDNA, one strand shown
# T1 sequence: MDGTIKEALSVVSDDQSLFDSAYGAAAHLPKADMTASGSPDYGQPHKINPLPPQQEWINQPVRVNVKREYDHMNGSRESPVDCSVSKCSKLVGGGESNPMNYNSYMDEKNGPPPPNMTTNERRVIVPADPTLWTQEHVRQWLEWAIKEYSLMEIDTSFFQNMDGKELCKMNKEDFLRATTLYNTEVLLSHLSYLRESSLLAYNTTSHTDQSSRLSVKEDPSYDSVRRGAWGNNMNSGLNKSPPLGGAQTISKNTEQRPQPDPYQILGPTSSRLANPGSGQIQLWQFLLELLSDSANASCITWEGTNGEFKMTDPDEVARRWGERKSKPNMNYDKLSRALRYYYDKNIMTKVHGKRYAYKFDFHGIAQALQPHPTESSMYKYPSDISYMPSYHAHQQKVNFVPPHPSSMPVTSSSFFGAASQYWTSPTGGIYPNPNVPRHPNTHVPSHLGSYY
# How it was run: (§1)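 Each value of binding signal is a hexamer's read frequency for a factor divided by the same hexamer's frequency in the tag-only sample. Barcoded, bead-captured GST fusions of human transcription factors made in yeast were pooled with that sample and incubated with 200 nmole of a random double-stranded 16-mer DNA library in Tris/NaCl/DTT/glycerol buffer at room temperature for 30 min. Washing, 0.1% formaldehyde crosslinking, proximity ligation, PCR and Illumina NextSeq500 sequencing followed.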
# ELK1 = molecular target: T2, ELK1 (Homo sapiens, UniProt P19419 1-428); conditions: protein: recombinant; tags: N-terminal GST; dsDNA, one strand shown
# T2 sequence: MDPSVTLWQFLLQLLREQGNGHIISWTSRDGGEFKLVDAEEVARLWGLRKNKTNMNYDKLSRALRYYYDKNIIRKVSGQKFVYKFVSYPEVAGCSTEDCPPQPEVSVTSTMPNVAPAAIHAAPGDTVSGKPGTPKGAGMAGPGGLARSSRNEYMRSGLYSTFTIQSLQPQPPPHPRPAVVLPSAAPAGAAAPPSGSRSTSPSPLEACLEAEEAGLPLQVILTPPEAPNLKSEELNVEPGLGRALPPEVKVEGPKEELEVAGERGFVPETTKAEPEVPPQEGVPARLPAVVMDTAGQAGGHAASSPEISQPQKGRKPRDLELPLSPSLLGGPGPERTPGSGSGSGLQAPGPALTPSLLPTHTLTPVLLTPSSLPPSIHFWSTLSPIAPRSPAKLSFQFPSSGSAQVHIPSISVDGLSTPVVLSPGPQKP
# How it was run: as §1
# GABPA = molecular target: T3, GABPA (Homo sapiens, UniProt Q06546 1-454); conditions: protein: recombinant; tags: N-terminal GST; dsDNA, one strand shown
# T3 sequence: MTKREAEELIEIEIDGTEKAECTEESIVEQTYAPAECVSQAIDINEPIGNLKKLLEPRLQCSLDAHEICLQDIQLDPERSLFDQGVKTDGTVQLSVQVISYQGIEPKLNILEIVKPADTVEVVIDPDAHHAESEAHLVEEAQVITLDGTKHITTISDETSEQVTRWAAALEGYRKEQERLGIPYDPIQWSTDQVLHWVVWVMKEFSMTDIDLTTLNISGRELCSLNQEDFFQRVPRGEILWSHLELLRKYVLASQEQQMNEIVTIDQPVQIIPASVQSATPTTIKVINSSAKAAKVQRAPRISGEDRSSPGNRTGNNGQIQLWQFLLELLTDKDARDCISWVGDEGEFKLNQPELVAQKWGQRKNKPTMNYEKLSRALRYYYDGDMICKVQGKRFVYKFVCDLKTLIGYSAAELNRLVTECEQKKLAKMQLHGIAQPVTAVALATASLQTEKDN
# How it was run: as §1
# ERG = molecular target: T4, ERG (Homo sapiens, UniProt P11308 1-479); conditions: protein: recombinant; tags: N-terminal GST; dsDNA, one strand shown
# T4 sequence: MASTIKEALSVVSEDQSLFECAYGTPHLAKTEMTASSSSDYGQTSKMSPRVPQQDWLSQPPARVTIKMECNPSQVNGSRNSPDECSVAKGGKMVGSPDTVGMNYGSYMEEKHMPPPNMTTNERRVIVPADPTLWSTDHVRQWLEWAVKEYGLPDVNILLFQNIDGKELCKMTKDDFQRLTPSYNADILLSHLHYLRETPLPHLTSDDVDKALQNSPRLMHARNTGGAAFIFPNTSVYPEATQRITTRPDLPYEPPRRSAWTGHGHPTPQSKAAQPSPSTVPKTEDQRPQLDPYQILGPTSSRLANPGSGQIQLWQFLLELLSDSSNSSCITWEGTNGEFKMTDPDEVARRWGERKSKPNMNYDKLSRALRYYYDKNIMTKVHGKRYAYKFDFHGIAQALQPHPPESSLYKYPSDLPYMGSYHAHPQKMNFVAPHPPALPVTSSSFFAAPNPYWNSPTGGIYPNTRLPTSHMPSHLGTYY
# How it was run: as §1
# ELF1 = ELF1 (Homo sapiens, UniProt P32519 1-619); conditions: protein: recombinant; tags: N-terminal GST; dsDNA, one strand shown
# Sequence of ELF1 (P32519 whole entry): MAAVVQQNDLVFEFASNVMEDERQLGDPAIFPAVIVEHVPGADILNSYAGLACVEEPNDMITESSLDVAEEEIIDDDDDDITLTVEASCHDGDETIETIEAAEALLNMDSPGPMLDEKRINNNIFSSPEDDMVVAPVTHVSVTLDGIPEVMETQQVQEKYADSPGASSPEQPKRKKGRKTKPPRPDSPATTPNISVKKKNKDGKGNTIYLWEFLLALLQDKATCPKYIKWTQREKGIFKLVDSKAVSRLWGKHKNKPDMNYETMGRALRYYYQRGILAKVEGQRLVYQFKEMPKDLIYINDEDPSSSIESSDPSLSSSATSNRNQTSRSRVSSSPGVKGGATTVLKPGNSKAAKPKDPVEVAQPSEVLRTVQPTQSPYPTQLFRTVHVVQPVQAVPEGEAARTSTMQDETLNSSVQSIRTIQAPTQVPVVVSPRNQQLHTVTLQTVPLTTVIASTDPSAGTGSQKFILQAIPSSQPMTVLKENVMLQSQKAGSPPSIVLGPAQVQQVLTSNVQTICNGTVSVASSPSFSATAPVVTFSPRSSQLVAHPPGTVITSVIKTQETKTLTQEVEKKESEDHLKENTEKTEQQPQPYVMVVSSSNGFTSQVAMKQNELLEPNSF
# How it was run: as §1
# EHF = molecular target: T5, EHF (Homo sapiens, UniProt Q9NZC4 1-300); conditions: protein: recombinant; tags: N-terminal GST; dsDNA, one strand shown
# T5 sequence: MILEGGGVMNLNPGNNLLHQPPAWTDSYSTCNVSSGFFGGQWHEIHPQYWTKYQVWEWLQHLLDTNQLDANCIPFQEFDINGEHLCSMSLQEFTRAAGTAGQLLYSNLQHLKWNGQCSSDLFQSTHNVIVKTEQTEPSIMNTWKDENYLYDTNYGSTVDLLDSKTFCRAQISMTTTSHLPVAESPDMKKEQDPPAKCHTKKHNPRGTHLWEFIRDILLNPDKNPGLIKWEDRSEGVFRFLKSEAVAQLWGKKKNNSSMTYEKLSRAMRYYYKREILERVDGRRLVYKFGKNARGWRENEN
# How it was run: as §1
# SPI1 = SPI1 (Homo sapiens, UniProt P17947 1-270); conditions: protein: recombinant; tags: N-terminal GST; dsDNA, one strand shown
# How it was run: as §1
# SPIB = SPIB (Homo sapiens, UniProt Q01892 1-262); conditions: protein: recombinant; tags: N-terminal GST; dsDNA, one strand shown
# Sequence of SPIB (Q01892 whole entry): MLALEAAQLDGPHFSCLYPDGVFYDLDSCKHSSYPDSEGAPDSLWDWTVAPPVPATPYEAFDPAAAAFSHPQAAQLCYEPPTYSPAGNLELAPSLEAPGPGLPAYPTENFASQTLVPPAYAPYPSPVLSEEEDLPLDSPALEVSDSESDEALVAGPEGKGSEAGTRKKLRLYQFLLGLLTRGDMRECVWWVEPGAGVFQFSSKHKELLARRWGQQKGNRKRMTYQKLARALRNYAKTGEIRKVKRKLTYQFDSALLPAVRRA
# How it was run: as §1
# ELK3 = molecular target: T6, ELK3 (Homo sapiens, UniProt P41970 1-407); conditions: protein: recombinant; tags: N-terminal GST; dsDNA, one strand shown
# T6 sequence: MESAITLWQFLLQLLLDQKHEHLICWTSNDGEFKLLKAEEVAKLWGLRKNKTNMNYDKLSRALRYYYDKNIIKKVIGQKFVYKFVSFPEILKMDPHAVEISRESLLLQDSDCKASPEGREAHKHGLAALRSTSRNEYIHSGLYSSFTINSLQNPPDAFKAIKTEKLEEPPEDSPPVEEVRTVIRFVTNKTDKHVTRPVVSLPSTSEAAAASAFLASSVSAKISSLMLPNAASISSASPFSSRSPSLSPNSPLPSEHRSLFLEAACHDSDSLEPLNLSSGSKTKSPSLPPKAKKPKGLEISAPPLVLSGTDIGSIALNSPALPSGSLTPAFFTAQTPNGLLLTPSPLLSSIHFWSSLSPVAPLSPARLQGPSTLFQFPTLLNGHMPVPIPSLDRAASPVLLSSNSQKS
# How it was run: as §1
# FEV = molecular target: T7, FEV (Homo sapiens, UniProt Q99581 1-238); conditions: protein: recombinant; tags: N-terminal GST; dsDNA, one strand shown
# T7 sequence: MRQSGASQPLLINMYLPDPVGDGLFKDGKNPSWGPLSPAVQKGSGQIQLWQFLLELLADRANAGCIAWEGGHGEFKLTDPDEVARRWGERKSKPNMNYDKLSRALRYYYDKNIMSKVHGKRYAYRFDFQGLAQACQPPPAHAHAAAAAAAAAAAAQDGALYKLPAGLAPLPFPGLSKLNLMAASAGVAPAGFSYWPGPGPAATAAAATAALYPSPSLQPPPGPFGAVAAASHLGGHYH
# How it was run: as §1
# ETV5 = ETV5 (Homo sapiens, UniProt P41161 1-510); conditions: protein: recombinant; tags: N-terminal GST; dsDNA, one strand shown
# Sequence of ETV5 (P41161 whole entry): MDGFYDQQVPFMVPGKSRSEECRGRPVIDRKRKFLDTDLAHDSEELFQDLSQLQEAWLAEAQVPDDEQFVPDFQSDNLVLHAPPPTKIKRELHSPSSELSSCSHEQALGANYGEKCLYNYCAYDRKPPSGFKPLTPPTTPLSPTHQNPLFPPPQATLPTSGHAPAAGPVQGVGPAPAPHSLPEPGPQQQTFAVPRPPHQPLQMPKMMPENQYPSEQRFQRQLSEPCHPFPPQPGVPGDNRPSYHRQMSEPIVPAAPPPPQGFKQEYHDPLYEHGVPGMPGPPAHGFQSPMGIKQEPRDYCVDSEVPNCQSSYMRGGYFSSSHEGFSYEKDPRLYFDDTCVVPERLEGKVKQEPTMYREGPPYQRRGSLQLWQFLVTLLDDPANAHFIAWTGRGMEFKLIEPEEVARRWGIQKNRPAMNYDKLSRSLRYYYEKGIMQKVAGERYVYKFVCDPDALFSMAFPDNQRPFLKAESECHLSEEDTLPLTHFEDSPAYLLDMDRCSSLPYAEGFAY
# How it was run: as §1
# HSF1 = HSF1 (Homo sapiens, UniProt Q00613 1-529); conditions: protein: recombinant; tags: N-terminal GST; chain copies: 3; dsDNA, one strand shown
# Sequence of HSF1 (Q00613 whole entry): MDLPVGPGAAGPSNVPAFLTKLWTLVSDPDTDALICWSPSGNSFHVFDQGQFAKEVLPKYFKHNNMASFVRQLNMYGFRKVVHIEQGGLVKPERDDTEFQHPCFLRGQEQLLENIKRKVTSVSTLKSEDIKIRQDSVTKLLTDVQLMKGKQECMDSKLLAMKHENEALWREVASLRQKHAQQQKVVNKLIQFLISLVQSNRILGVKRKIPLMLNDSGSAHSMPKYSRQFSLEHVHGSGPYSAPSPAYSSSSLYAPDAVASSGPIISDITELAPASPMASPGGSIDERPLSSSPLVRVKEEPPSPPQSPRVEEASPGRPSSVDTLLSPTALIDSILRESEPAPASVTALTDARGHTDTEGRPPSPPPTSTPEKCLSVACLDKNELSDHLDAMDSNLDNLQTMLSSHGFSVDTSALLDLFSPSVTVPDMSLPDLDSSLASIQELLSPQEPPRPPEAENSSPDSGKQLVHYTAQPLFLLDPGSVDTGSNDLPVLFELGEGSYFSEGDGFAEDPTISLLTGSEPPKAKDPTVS
# How it was run: as §1
# SPIC = molecular target: T8, SPIC (Homo sapiens, UniProt Q8N5J4 1-248); conditions: protein: recombinant; tags: N-terminal GST; dsDNA, one strand shown
# T8 sequence: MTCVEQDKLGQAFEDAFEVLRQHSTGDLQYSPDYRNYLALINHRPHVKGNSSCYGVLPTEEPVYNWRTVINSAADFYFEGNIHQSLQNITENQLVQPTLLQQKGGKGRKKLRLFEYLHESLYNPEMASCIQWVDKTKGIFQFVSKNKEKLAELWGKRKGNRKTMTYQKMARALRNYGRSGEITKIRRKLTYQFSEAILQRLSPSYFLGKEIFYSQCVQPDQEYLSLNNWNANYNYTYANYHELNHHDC
# How it was run: as §1
# ELF4 = ELF4 (Homo sapiens, UniProt Q99607 1-663); conditions: protein: recombinant; tags: N-terminal GST; dsDNA, one strand shown
# Sequence of ELF4 (Q99607 whole entry): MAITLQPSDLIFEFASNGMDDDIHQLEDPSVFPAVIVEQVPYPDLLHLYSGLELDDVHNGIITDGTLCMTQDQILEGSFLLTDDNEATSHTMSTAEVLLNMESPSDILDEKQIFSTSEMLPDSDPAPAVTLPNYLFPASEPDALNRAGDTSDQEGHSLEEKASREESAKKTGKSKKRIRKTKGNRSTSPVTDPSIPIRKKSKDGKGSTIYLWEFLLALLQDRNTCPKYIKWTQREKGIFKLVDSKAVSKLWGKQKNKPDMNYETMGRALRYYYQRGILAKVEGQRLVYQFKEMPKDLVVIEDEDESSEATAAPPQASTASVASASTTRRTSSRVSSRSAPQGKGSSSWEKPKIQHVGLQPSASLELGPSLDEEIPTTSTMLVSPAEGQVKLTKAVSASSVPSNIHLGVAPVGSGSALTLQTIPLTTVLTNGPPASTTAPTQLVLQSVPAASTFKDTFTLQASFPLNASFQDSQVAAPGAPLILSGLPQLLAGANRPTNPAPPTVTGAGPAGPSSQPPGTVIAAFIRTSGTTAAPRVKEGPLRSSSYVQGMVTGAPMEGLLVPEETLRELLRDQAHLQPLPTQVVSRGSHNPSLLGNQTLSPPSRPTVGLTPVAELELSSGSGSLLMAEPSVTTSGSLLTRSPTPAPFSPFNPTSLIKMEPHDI
# How it was run: as §1
# ELK4 = molecular target: T9, ELK4 (Homo sapiens, UniProt P28324-2 1-405); conditions: protein: recombinant; tags: N-terminal GST; dsDNA, one strand shown
# T9 sequence: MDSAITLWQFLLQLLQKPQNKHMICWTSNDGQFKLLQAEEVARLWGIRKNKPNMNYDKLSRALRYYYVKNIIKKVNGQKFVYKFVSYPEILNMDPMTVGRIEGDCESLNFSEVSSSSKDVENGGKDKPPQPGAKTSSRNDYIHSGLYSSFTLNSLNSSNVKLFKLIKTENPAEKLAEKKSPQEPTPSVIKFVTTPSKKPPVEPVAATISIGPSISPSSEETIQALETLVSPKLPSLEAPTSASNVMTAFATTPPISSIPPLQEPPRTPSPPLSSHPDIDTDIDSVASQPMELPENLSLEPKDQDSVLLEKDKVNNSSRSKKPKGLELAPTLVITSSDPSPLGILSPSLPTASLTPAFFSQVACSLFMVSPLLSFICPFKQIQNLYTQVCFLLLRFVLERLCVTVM
# How it was run: as §1
# ETV2 = molecular target: T10, ETV2 (Homo sapiens, UniProt O00321 1-342); conditions: protein: recombinant; tags: N-terminal GST; dsDNA, one strand shown
# T10 sequence: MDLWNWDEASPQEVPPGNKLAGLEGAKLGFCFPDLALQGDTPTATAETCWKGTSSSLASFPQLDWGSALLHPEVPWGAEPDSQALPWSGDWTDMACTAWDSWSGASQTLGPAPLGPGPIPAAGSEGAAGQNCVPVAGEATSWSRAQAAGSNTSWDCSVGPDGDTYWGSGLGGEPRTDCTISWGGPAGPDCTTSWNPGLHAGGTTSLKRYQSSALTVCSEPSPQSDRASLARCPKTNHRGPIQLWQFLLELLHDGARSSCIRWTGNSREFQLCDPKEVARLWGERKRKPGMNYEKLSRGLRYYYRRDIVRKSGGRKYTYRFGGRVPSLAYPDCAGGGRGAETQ
# How it was run: as §1
# ELF3 = molecular target: T11, ELF3 (Homo sapiens, UniProt P78545 1-371); conditions: protein: recombinant; tags: N-terminal GST; dsDNA, one strand shown
# T11 sequence: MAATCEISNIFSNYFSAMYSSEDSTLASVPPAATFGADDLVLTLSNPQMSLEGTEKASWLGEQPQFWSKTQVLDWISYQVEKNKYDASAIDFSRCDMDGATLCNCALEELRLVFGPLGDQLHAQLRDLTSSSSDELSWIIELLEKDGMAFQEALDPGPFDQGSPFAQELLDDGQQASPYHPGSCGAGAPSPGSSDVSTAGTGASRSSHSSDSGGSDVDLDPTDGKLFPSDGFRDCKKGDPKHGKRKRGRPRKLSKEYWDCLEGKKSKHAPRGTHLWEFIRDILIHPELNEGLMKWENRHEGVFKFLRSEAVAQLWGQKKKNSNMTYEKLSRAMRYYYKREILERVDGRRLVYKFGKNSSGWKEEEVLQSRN
# How it was run: as §1
# CRX = CRX (Homo sapiens, UniProt O43186 1-299); conditions: protein: recombinant; tags: N-terminal GST; dsDNA, one strand shown
# Sequence of CRX (O43186 whole entry): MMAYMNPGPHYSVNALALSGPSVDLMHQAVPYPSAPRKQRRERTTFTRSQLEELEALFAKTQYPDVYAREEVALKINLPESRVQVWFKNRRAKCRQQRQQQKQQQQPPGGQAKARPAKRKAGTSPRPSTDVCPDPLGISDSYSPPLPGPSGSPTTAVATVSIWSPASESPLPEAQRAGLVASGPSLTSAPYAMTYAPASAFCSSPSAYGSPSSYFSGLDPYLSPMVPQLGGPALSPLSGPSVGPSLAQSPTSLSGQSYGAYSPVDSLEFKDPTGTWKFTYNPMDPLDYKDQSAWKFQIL
# How it was run: as §1
# ETV1 = ETV1 (Homo sapiens, UniProt P50549 1-477); conditions: protein: recombinant; tags: N-terminal GST; dsDNA, one strand shown
# Sequence of ETV1 (P50549 whole entry): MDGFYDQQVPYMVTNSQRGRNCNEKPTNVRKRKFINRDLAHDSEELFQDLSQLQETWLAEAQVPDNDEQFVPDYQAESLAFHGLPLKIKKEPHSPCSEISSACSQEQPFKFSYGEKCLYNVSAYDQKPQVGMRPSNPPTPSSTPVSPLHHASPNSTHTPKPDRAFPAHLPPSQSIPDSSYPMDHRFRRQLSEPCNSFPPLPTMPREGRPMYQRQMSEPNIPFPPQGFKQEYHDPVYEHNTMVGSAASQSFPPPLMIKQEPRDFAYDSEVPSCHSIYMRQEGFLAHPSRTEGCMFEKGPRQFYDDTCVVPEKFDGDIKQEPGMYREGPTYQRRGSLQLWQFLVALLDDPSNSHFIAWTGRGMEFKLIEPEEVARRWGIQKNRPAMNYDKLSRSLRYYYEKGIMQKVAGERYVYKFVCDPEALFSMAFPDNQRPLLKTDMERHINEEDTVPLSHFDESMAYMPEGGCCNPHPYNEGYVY
# How it was run: as §1
sequence,measurement,setting,value
ATAGAA,binding signal,FLI1,"1.02 fold enrichment (6-mer frequency, TF over GST control)"
same,binding signal,ELK1,"1.04 fold enrichment (6-mer frequency, TF over GST control)"
same,binding signal,GABPA,"1.04 fold enrichment (6-mer frequency, TF over GST control)"
same,binding signal,ERG,"1.06 fold enrichment (6-mer frequency, TF over GST control)"
same,binding signal,ELF1,"1.05 fold enrichment (6-mer frequency, TF over GST control)"
same,binding signal,EHF,"1.07 fold enrichment (6-mer frequency, TF over GST control)"
same,binding signal,SPI1,"1.16 fold enrichment (6-mer frequency, TF over GST control)"
same,binding signal,SPIB,"1.08 fold enrichment (6-mer frequency, TF over GST control)"
same,binding signal,ELK3,"1.13 fold enrichment (6-mer frequency, TF over GST control)"
same,binding signal,FEV,"1.04 fold enrichment (6-mer frequency, TF over GST control)"
same,binding signal,ETV5,"1.05 fold enrichment (6-mer frequency, TF over GST control)"
same,binding signal,HSF1,"1.93 fold enrichment (6-mer frequency, TF over GST control)"
same,binding signal,SPIC,"1.03 fold enrichment (6-mer frequency, TF over GST control)"
same,binding signal,ELF4,"1.1 fold enrichment (6-mer frequency, TF over GST control)"
same,binding signal,ELK4,"1.02 fold enrichment (6-mer frequency, TF over GST control)"
same,binding signal,ETV2,"1.01 fold enrichment (6-mer frequency, TF over GST control)"
same,binding signal,ELF3,"1 fold enrichment (6-mer frequency, TF over GST control)"
same,binding signal,CRX,"1.28 fold enrichment (6-mer frequency, TF over GST control)"
same,binding signal,ETV1,"1.12 fold enrichment (6-mer frequency, TF over GST control)"
